Reference: PubChem BioAssay AID1347056 (Sanford-Burnham Center for Chemical Genomics, 2019)
Screen size: about 360,000 compounds; about 3,600 (1%) were called active. The sample holds actives, similar compounds and a random draw of the others, so the mix is not that of the screen. A number with no mark means an inactive call.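 How the source made its calls: active means compounds whose plate-normalised and pattern-corrected inhibition of the luciferase reporter signal at the single screening dose is 50% or more; inactive means the rest.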

Test: TROY pathway blockers in reporter cells – Q293 LMP1-TROYcd cells, NF-kB luciferase, uHTS, primary screen (AID 1347056)
Details: 4 h, at 10 µM, hits give high values

| Compound | inhibition |
| --- | --- |
| CCOC(=O)c1c(N)n(Cc2ccccc2)c2nc3ccccc3nc12 | 51.6% (active) |
| COc1ccc(-c2nn(CCC#N)cc2C(=O)O)cc1 | -1.21% |
| CC(=O)OC1C2(CC3N4C(=O)C5(CO)SSC4(CC31O)C(=O)N5C)OC(C)C(C)(C)C2=O (stereo not given) | 64.8% (active) |
| O=C(CCCn1c(=O)[nH]c2cc(Cl)ccc2c1=O)N1CCC2(CC1)OCCO2 | 7.33% |
| CNCC(O)c1cc(F)c(OCc2ccccc2)c(OCc2ccccc2)c1F (stereo not given) | 8.14% |
| CCOC(=O)C1SC2(C(F)(F)C(F)F)CC1(O)c1c(c(OC)c3occc3c1OC)O2 (stereo not given) | -1.26% |
| CC(=O)Nc1ccccc1C(=O)OCC(=O)c1cccc2ccccc12 | -7.86% |
| CC(=O)Nc1ccc(C(=O)C(Cc2ccccc2)N(C)C)cc1 (stereo not given) | 0.62% |
| CCCCCCCCCCCCn1ccc(=N)cc1 | 64% (active) |
| CCOC(=O)[C@]12Cc3ccccc3[C@H]1N(C1CCCCC1)C(=O)c1cc(OC)ccc12 | 36.6% |
| O=c1[nH]c2ccccc2n1C1CCN(C(c2ccnc3ccccc23)c2nnnn2Cc2ccccc2)CC1 (stereo not given) | 73.9% (active) |
| CN(C)CC1Oc2ccccc2OC1(O)c1ccccc1 (stereo not given) | 1.73% |
| CCCCCCN=C(CC)c1c(O)n(CCCC)c(=O)[nH]c1=O | 17.9% |
| Cc1ccc(OC(=O)N(C)C[C@@H]2OCc3cnnn3CCCC(=O)N([C@H](C)CO)C[C@@H]2C)cc1 | 0.42% |
| CNC(=O)Nc1ccc(C(O)(C(=O)OC)C(F)(F)F)cc1 (stereo not given) | -7.62% |
| COc1cccc(-c2nc3ccc(N4CCN(C)CC4)cc3[nH]2)c1 | 79.8% (active) |
| CC(C)c1ccc(OCC(=O)N2CCCN(C)CC2)cc1 | -4.27% |
| COc1cc(Cn2c(N)c(C(=O)NCc3ccco3)c3nc4ccccc4nc32)cc(OC)c1OC | 13.5% |

| Compound | inhibition |
| --- | --- |
| CCOC(=O)c1cccc(C2=C(CNC(=O)c3ccncc3)[C@H]3CC[C@@H](C2)N3Cc2ccccc2)c1 | -20.1% |
| Cc1nc2nc(C)c(CCC(=O)N3CCC4(CC3)OCCO4)c(C)n2n1 | 3.18% |
| NCCc1c[nH]c2ccc(O)cc12 | 13% |
| CCC(C)(O)C(=O)OC1C(=O)OC2CC3C(C)=CC(=O)C(O)C3(C)C3C4(O)OCC23C1C(C)C4O (stereo not given) | 83.5% (active) |
| COc1ccc(C(=O)C2CN(C)CC2C(=O)c2ccc(OC)cc2)cc1 (stereo not given) | -76.8% |
| O=C(Nc1cccc2ccccc12)N1CCC2(CC1)OCCO2 | 38.5% |
| CCn1cc(CN2CCCC(C(=O)c3cccc(C(F)(F)F)c3)C2)cn1 (stereo not given) | 10.1% |
| CC1CCC(N(C)C2CCN(C)CC2)CC1 (stereo not given) | 18.6% |
| Cn1cc(C(=O)OCC(=O)N2CCCC2)c2ccccc21 | 8.39% |
| COc1ccc(-n2nnnc2C(c2cccc3ccccc23)N2CCC(n3c(=O)[nH]c4ccccc43)CC2)cc1 (stereo not given) | 27.6% |
| CCN1c2nc3c(C)cccn3c(=O)c2CC2(C(=O)N(C)C(=O)N(C)C2=O)C1C (stereo not given) | -6.84% |
| O=c1[nH]c2ccccc2n1C1CCN(C(c2ccccc2)c2nnnn2Cc2ccccc2)CC1 (stereo not given) | 18.3% |
| CN1CCC(OC(=O)c2cccc(F)c2)CC1 | -37.5% |
| Cc1ccc(C)c(NC2=NCCCS2)c1 | 1.74% |
| Cc1ccc(C2CN(C)CC2C(=O)c2ccc(F)cc2)cc1 (stereo not given) | 57.6% (active) |
| COc1cc(C(c2c(O)c3ccccc3oc2=O)c2c(C)n(C)n(-c3ccccc3)c2=O)ccc1O (stereo not given) | -7.22% |
| CCOC(=O)C(O)(c1ccc(N)c(OC)c1)C(F)(F)F (stereo not given) | 7.19% |
